Source: PubChem (Broad Institute)
Hits are enriched below; roughly 6.8% of the tested compounds scored in any of these assays.
T cruzi growth-1 – T. cruzi intracellular proliferation inhibitors, primary screen, cell-based, beta-gal Tulahuen parasites, NIH3T3 host, luminescence. 77,000 compounds, 5.9% hits. T. cruzi beta-gal in NIH3T3, GalScreen luminescence, 90 h. inhibition, % at 8.34 µM;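 active means mean inhibition above about 93%, with at least 55% of replicates each passing it, limit read from the data, passing the limit was not always enough; inconclusive means only one of those two conditions holds; inactive means neither condition holds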
C diff HTS – C. difficile growth inhibitors, primary screen, HTS | Clostridium difficile clinical isolate growth, OD600, 24 h; active compounds read low | growth activity, negative = inhibition, % at 16 µg/mL (by protocol) | 86,000 compounds, 0.25% hits;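 active means mean growth activity at or below -80% and every replicate also at or below -80%; inconclusive means mean at or below -80% but some replicate above -80%; inactive means mean growth activity above -80%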;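 further: 0% = DMSO wells and -100% = levofloxacin 16 µg/mL wells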
Pf Dd2 inh – P. falciparum Dd2 growth inhibitors, primary screen, SYBR Green fluorescence, single dose replicates. 72 h; active compounds read low. activity change, % at 10 µM. 94,000 compounds, 2.3% hits. AID 1159554, 2015; in the data active means activity change below about -80%; inconclusive means no clear call, values can overlap the other calls
T cruzi growth-2 – T. cruzi intracellular proliferation inhibitors, confirmation, cell-based, NIH3T3 host, beta-gal parasite, luminescence, cherry-pick; shares compounds with T cruzi growth-1; T. cruzi beta-gal in NIH3T3, GalScreen luminescence, 90 h; inhibition, % at 8.35 µM; 5,600 compounds, 72% hits; AID 651739, 2012;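 active means mean replicate inhibition above about 95% and at least 55% of replicates individually reaching it, limit read from the data; inconclusive means only one of the two criteria is met; inactive means neither criterion is met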
T cruzi growth-3 – inhibitors of intracellular T. cruzi replication, confirmation, NIH3T3 host cells, beta-gal parasites, cherry-pick, set 2 | shares compounds with T cruzi growth-1 | T. cruzi beta-gal in NIH3T3, GalScreen luminescence, 90 h | inhibition, % at 2.09 µM | 5,600 compounds, 21% hits;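 active means mean inhibition above about 95%, with at least 55% of replicates also reaching it, limit read from the data; inconclusive means meets just one of the two conditions; inactive means meets neither condition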;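 further: plate controls were neutral control median for no effect and positive control median for full effect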
NIH3T3 tox – cytotoxicity in mouse NIH/3T3 fibroblasts, confirmation, cytotoxicity control for T. cruzi proliferation inhibitor project, cell-based, cherry-pick, single point. shares compounds with T cruzi growth-1. NIH/3T3 viability, CellTiter-Glo ATP luminescence, 90 h. cytotoxicity (signal decrease), % at 8.35 µM. 5,600 compounds, 14% hits. AID 651742, 2012;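 active means mean signal decrease across replicates above about 35% based on untreated-well scatter, with enough replicates individually passing, limit read from the data; inconclusive means no rule stated though some were filed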;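 further: 0% = median of neutral control wells and 100% = median of positive control wells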
3T3 cytotox 2 – NIH/3T3 fibroblast cytotoxicity, confirmation, cytotoxicity control, cell-based, cherry-pick, single point, set 2; 5,600 compounds, 56% hits; AID 651744, 2012; inhibition, % at 24.9 µM; shares compounds with T cruzi growth-1; NIH/3T3 viability, CellTiter-Glo ATP luminescence, 90 h;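 active means mean loss of cell viability signal at or above a set limit, and enough replicates individually reaching it; inconclusive means meets only the mean limit or only the replicate share; inactive means meets neither condition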;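 further: 0% = median of neutral control wells and 100% = median of positive control wells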
Starred values were filed as active, the others as inactive; u = inconclusive; x = no result given.

SMILES | T cruzi growth-1 | C diff HTS | Pf Dd2 inh | others
C/C=C/c1ccc2c(c1)O[C@@H](CN(C)Cc1ccccn1)[C@H](C)CN([C@@H](C)CO)S2(=O)=O | x | -1 | 6
C[C@H](CO)N1C[C@H](C)[C@@H](CN(C)Cc2ccccn2)Oc2cc(C3=CCCC3)ccc2S1(=O)=O | x | 1 | -24
CC(C)NC(=O)N(C)C[C@@H]1OCCCC[C@@H](C)Oc2ccc(NC(=O)Nc3ccc(C(F)(F)F)cc3)cc2C(=O)N([C@@H](C)CO)C[C@H]1C | x | 8 | 23
C[C@H](CO)N1C[C@H](C)[C@@H](CN(C)C(=O)Nc2ccc(C(F)(F)F)cc2)OCCCC[C@H](C)Oc2ccc(NS(=O)(=O)c3ccccc3)cc2C1=O | u | 1 | -29 | T cruzi growth-2=114*;T cruzi growth-3=71;NIH3T3 tox=21;3T3 cytotox 2=14
Cc1ccc(S(=O)(=O)N(C)C[C@@H]2Oc3ccc(NS(=O)(=O)c4ccc(F)cc4)cc3CC(=O)N([C@H](C)CO)C[C@@H]2C)cc1 | 20 | 26 | -35
O=C(NCC[C@H]1CC[C@@H](NS(=O)(=O)c2ccccc2)[C@H](CO)O1)c1cc(Cl)cc(Cl)c1 | -46 | x | 5
C[C@@H]1CN([C@@H](C)CO)C(=O)Cc2cc(N(C)C)ccc2O[C@H]1CN(C)S(=O)(=O)c1cn(C)cn1 | -31 | 0 | 19
O=C(C1CC1)N1CC(=O)N2[C@@H](CO)[C@H](c3ccc(C#CCc4ccccc4)cc3)[C@@H]2C1 | x | -23 | -53
O=C(Nc1cccc(F)c1)N1CCCCN2[C@H](C1)[C@@H](c1ccc(-c3ccncc3)cc1)[C@@H]2CO | 111* | -7 | -37 | T cruzi growth-2=111*;T cruzi growth-3=70;NIH3T3 tox=-19;3T3 cytotox 2=7
CNC[C@H]1Oc2cc(-c3cccc(C(=O)N(C)C)c3)ccc2S(=O)(=O)N([C@@H](C)CO)C[C@H]1C | x | -1 | -23
COc1ccccc1S(=O)(=O)N(C)C[C@@H]1Oc2cc(C#CCC(C)C)ccc2S(=O)(=O)N([C@@H](C)CO)C[C@@H]1C | u | 18 | -87* | T cruzi growth-2=103*;T cruzi growth-3=107*;NIH3T3 tox=-3;3T3 cytotox 2=56*
CCCNC(=O)N1CCC2(CC1)CN(C(=O)NC(C)C)[C@H](CO)c1c2c2ccc(OC)cc2n1C | x | 1 | -54
O=C(C[C@@H]1C[C@@H]2c3cc(NS(=O)(=O)c4ccccc4)ccc3O[C@@H]2[C@@H](CO)O1)N1CCOCC1 | 8 | -9 | 4
C/C=C/c1ccc2c(c1)O[C@H](CN(C)Cc1ccccc1)[C@H](C)CN([C@H](C)CO)S2(=O)=O | 67 | 2 | 15
C[C@H](CO)N1C[C@H](C)[C@@H](CN(C)Cc2ccc(-c3ccccc3)cc2)Oc2cc(C#C[C@@H](C)O)ccc2S1(=O)=O | 97* | 0 | -61 | T cruzi growth-2=87;T cruzi growth-3=107*;NIH3T3 tox=109*;3T3 cytotox 2=104*
C[C@H]1CCCCO[C@H](CN(C)Cc2ccc(C(F)(F)F)cc2)[C@@H](C)CN([C@@H](C)CO)C(=O)c2cc(NC(=O)c3ccccc3)ccc2O1 | 74 | 19 | -42
C/C=C/c1ccc(C2[C@H]3CNC[C@@H]2N3Cc2ccccc2OC)cc1 (stereo partly drawn) | x | -8 | -60
O=C([C@@H]1[C@@H](CO)[C@@H]2Cn3c(ccc(-c4cccc(F)c4)c3=O)[C@@H]2N1Cc1cocn1)N1CCCCC1 | 83 | -1 | -7
CN1C(=O)c2cc(NC(=O)c3cccc(F)c3)ccc2OC[C@@H]2O[C@@H](CC(=O)NCc3ccccc3)CC[C@H]21 | -8 | -4 | -12
O=C1CCCn2cc(nn2)COCC2CCCN12 (stereo not drawn) | x | -3 | x
CC(C)NC(=O)N1[C@H](CO)[C@H](c2ccccc2)C12CN(C(=O)CN(C)C)C2 | x | 10 | -6
